Among the test systems are HCT-15 colon; HT29 colon; SNB-75 CNS; SNB-19 CNS; U251 CNS; PC-3 prostate; SK-MEL-5 melanoma; UACC-62 melanoma; LOX IMVI melanoma; SK-MEL-28 melanoma; SK-MEL-2 melanoma; SN12C renal; UO-31 renal; TK-10 renal; ACHN renal; CAKI-1 renal; A498 renal; CCRF-CEM leukemia; MOLT-4 leukemia; EKVX NSCLC.
Common to all, as to assay: NCI-60 one-dose screen, 48 h (100 = growth as untreated, 0 = no growth, -100 = all killed)
Common to all, as to settings: 10 µM unless noted

Molecules are shown by their SMILES. Compounds without any hit were thinned out: in the full panel of roughly 83,000, 20% have a hit.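 Interpretation: 100, growth as untreated; towards 0, rising growth inhibition; 0, no net growth; 0 to -100, cell death. Compounds scoring below 10 were considered active.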 Values without a mark were called inactive. Calls of active or inactive are those of the source.

With `CCn1c(SCC(=O)Nc2cccc(C(=O)/C=C/c3ccc(Br)cc3)c2)nc2ccccc2c1=O`, the growth is 65% in the experiment with HCT-15 colon; 85.4% in the experiment with HT29 colon; 73.8% in the experiment with SNB-75 CNS; 85.9% in the experiment on SNB-19 CNS; 88.7% in the experiment on U251 CNS; 83.4% in the experiment on PC-3 prostate. The growth in the experiment with SK-MEL-5 melanoma was 91.7%; with UACC-62 melanoma it was 73.9%; with LOX IMVI melanoma it was 41.9%; with SK-MEL-28 melanoma it was 98.2%; in the experiment on SK-MEL-2 melanoma, 106%; with SN12C renal, 92.7%. The growth in the experiment on UO-31 renal is 71.9%; in the experiment with TK-10 renal, 104%; in the experiment on ACHN renal it was 102%; in the experiment with CAKI-1 renal, 90.7%; in the experiment on A498 renal, 87.3%; in the experiment on CCRF-CEM leukemia, 75%. In addition, the growth in the experiment with MOLT-4 leukemia was 98.3%.
For `CC(C)(C)c1ccc(C(=O)Nc2sc3c(c2C(N)=O)CCC(O)C3)cc1` (stereo unspecified), the growth was 6.55% (active) in the experiment with HCT-15 colon; 2.76% (active) in the experiment with HT29 colon; 98.1% with SNB-75 CNS; 64.9% with SNB-19 CNS; 54% in the experiment on U251 CNS; 54.1% with PC-3 prostate. Further, the growth in the experiment with SK-MEL-5 melanoma was 38.5%; in the experiment with UACC-62 melanoma, 39.4%; in the experiment on LOX IMVI melanoma it was -70% (active); with SK-MEL-28 melanoma, 49.3%; in the experiment with SK-MEL-2 melanoma, 80.3%; with EKVX NSCLC, 62.9%. The growth in the experiment on UO-31 renal is 49.1%; in the experiment on TK-10 renal, 82.8%; in the experiment with ACHN renal, 25.4%; with CAKI-1 renal, 5.67% (active); with A498 renal, 78%; with CCRF-CEM leukemia it was 53.1%. Further, the growth with MOLT-4 leukemia is 56.4%.
Turning to `CS(=O)(=O)Nc1cc(-c2ccc3ncc(C#N)c(N[C@H](CO)c4ccccc4)c3c2)cnc1Cl`, the growth with HCT-15 colon is 36.7%; in the experiment with HT29 colon it was 74.3%; in the experiment with SNB-75 CNS, 36%; in the experiment on SNB-19 CNS it was 41.7%; with U251 CNS, 36.1%; with PC-3 prostate, 32.7%. Further, the growth in the experiment on SK-MEL-5 melanoma is -77.3% (active); in the experiment on UACC-62 melanoma it was 13.7%; in the experiment with LOX IMVI melanoma it was 26.9%; with SK-MEL-28 melanoma, 35.2%; with SK-MEL-2 melanoma, 10.3%; in the experiment with SN12C renal it was 31.1%. Besides, the growth in the experiment on UO-31 renal is 43.4%; in the experiment on TK-10 renal, 34.8%; in the experiment on ACHN renal, 81.4%; in the experiment on CAKI-1 renal it was 33.3%; in the experiment with A498 renal, 7.35% (active).
As to `Nc1ccccc1NC(=O)c1ccc(NC(=O)C/C=C/c2cccnc2)cc1`, the growth is 30.2% in the experiment on HCT-15 colon; 18.1% with HT29 colon; 44.6% in the experiment on SNB-75 CNS; 39.4% in the experiment with SNB-19 CNS; 21.5% with U251 CNS; 36.9% in the experiment on PC-3 prostate. Further, the growth in the experiment with SK-MEL-5 melanoma was 12.3%; in the experiment on UACC-62 melanoma, 15%; in the experiment with LOX IMVI melanoma, 20.3%; in the experiment on SK-MEL-28 melanoma, 0.0488% (active); in the experiment on SK-MEL-2 melanoma, 15.5%; in the experiment on EKVX NSCLC, 61.3%. In addition, the growth was 17.6% in the experiment on UO-31 renal; 28.9% in the experiment on TK-10 renal; 47.1% in the experiment with ACHN renal; 45.1% in the experiment on CAKI-1 renal; -16.4% (active) with A498 renal; 22.5% in the experiment with CCRF-CEM leukemia. Also, the growth with MOLT-4 leukemia was 31.1%.
`CC[C@]12C=CCN3CC[C@@]4(c5cc(NC(=O)COc6cc(O)c7c(=O)cc(-c8ccccc8)oc7c6)c(OC)cc5N(C)[C@H]4[C@@](O)(C(=O)OC)[C@@H]1OC(C)=O)[C@@H]32`: the growth with HCT-15 colon is -69% (active); in the experiment on HT29 colon, -61% (active); with SNB-75 CNS, -34.2% (active); with SNB-19 CNS, -54.3% (active); with U251 CNS, -87.5% (active); in the experiment on PC-3 prostate, -88.7% (active). Moreover, the growth with SK-MEL-5 melanoma was -90.9% (active); with UACC-62 melanoma, -87.3% (active); in the experiment on LOX IMVI melanoma, -93.2% (active); in the experiment with SK-MEL-28 melanoma it was -89% (active); in the experiment with SK-MEL-2 melanoma, -82.9% (active); in the experiment with EKVX NSCLC, -42.2% (active). Moreover, the growth in the experiment on UO-31 renal was -84.9% (active); in the experiment with TK-10 renal, -45.5% (active); with ACHN renal, -78.1% (active); in the experiment with CAKI-1 renal, -78.3% (active); with CCRF-CEM leukemia, -20.2% (active); in the experiment on MOLT-4 leukemia it was -23% (active).
As for `CC(C)(O)c1cncc(-c2ccc3ncnc(NCc4ccccc4)c3c2)c1`, the growth in the experiment with HCT-15 colon is 103%; in the experiment with HT29 colon, 96.7%; with SNB-75 CNS, 31%; with SNB-19 CNS it was 91.8%; in the experiment with U251 CNS, 109%; with PC-3 prostate it was 84.1%. The growth was 87.6% in the experiment on SK-MEL-5 melanoma; 84.3% with UACC-62 melanoma; 57.2% in the experiment with LOX IMVI melanoma; 88% in the experiment with SK-MEL-28 melanoma; 107% in the experiment with SK-MEL-2 melanoma; 57.6% in the experiment with SN12C renal. Also, the growth is 37.1% with UO-31 renal; 42.8% with TK-10 renal; 66.4% in the experiment with ACHN renal; 42.6% in the experiment with CAKI-1 renal; 5.8% (active) in the experiment with A498 renal; 98.6% with MOLT-4 leukemia.
Turning to `C=CC(=O)N1CC=C(c2cc3c(N[C@H](C)c4ccccc4)ncnc3[nH]2)CC1`, the growth in the experiment with HCT-15 colon was 82.6%; in the experiment on HT29 colon, 54%; in the experiment with SNB-75 CNS it was -0.73% (active); with SNB-19 CNS it was 91.9%; in the experiment with U251 CNS it was 94.6%; with PC-3 prostate, 82.7%. Also, the growth in the experiment with SK-MEL-5 melanoma is 95.5%; in the experiment on UACC-62 melanoma, 85.5%; in the experiment on LOX IMVI melanoma, 56.2%; in the experiment on SK-MEL-28 melanoma, 104%; with SK-MEL-2 melanoma, 106%; in the experiment on SN12C renal it was 22.4%. Besides, the growth is 19% in the experiment with UO-31 renal; -3.79% (active) with TK-10 renal; 15.1% in the experiment with ACHN renal; 11.3% in the experiment on CAKI-1 renal; -17.4% (active) in the experiment with A498 renal.
As to `O=c1c2ccccc2nc(COc2ccccc2)n1NS(=O)(=O)c1ccc(Cl)cc1`, the growth in the experiment on HCT-15 colon was 54.4%; in the experiment with HT29 colon, 80%; in the experiment on SNB-75 CNS it was 36.9%; in the experiment on SNB-19 CNS it was 79.8%; with U251 CNS it was 87.8%; in the experiment with PC-3 prostate, 82.7%. Also, the growth in the experiment with SK-MEL-5 melanoma was 94.5%; with UACC-62 melanoma, 76.9%; in the experiment with LOX IMVI melanoma, 83.6%; in the experiment with SK-MEL-28 melanoma it was 87.1%; with SK-MEL-2 melanoma, 74.7%; with EKVX NSCLC it was 74.8%. For the same molecule, the growth in the experiment on UO-31 renal was 62.7%; with TK-10 renal, 153%; in the experiment with ACHN renal, 92.8%; with CAKI-1 renal, 73.1%; with A498 renal, 63.3%; with CCRF-CEM leukemia it was 97%. Also, the growth in the experiment on MOLT-4 leukemia is 69.5%.

The values above are taken from PubChem BioAssay (NCI).
